Assay outcomes from PubChem.
TGFb inhibitor: qHTS for Inhibitors of TGF-b. actives 1.2% (n = 410,000). HepG2 CAGA-GFP TGF-b/SMAD3 reporter, GFP fluorescence, 18 h; TGF-beta stimulated, 500 pg/mL final. AID 588855, 2011. Potency, µM (doses to about 46.1 µM), usual class: inhibitors; note: nearly all actives have a fitted effect of over 65% in size
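GFP signal (ex488/em500-530) from TGF-beta-stimulated HEPG2 CAGA-GFP cells, 500 pg/mL final, 18 h at 37 degrees C in DMEM plus 1% FBS, normalized to unstimulated and DMSO-stimulated controls.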
DT40 TDP1 CPT: qHTS for Inhibitors of human tyrosyl-DNA phosphodiesterase 1 (TDP1): qHTS in cells in presence of CPT; actives 12% (n = 420,000); chicken DT40 Tdp1-/-;hTDP1 cells + 20 nM CPT, ATP luminescence, 48 h; Potency, µM (series often up to 46.2 µM), usual class: inhibitors; note: nearly all actives have a fitted effect of over 55% in size
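Chicken DT40 Tdp1-/- cells complemented with human TDP1, 400 cells/well, exposed to compounds plus 20 nM camptothecin for at least 48 h at 37 C; viability read as ATP content by CellTiter-Glo luminescence.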
DT40 TDP1 no CPT: qHTS for Inhibitors of human tyrosyl-DNA phosphodiesterase 1 (TDP1): qHTS in cells in absence of CPT; Potency, µM (titrated, usually from 46.2 µM), hits mostly inhibitors; DT40 Tdp1-/- hTDP1 cells, no CPT, ATP luminescence, 48 h; actives 15% (n = 420,000); AID 686978, 2013; note: nearly all actives have a fitted effect of over 55% in size
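No-CPT arm: Tdp1-/-;hTDP1 DT40 cells (400/well) plus compounds, incubated ≥48 hr at 37 °C. Readout CellTiter-Glo luminescence.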
HepG2 tox: qHTS for Inhibitors of TGF-b: Cytotox Counterscreen. HepG2 CAGA-GFP viability, ATP luminescence, 18 h. Potency, µM (doses to about 46.1 µM), usual class: cytotoxic. actives 0.76% (n = 410,000)
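CellTiter-Glo luminescence gave cytotoxicity after 18 hours at 37 degrees C. The cells were HepG2 CAGA-GFP in 1% FBS DMEM, stimulated with 500 pg/mL TGF-beta after compound addition. %Activity was normalised to no-cell wells (complete cell-killing) and DMSO (no toxicity), and curves were fitted and classified.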
IL-1B inflam inh: qHTS for Inhibitors of Inflammasome Signaling: IL-1-beta AlphaLISA Primary Screen | THP-1 LPS/ATP IL-1B secretion, AlphaLISA, 16 h; stronger effect = lower value | activity change, % at 57.5 µM | actives 4.7% (n = 360,000) | AID 743279, 2014; in the data active = activity change below about -50%; inconclusive = mostly about -30% to -49%
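Secreted IL-1B measured by AlphaLISA bead assay after 16 h compound exposure of THP-1 cells; compounds (final up to 57.5 uM) added 1 h before LPS (250 ng/mL) and ATP (1.25 mM) stimulation; lower signal means less secretion.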
S-ASM inh: Inhibitors of Secretory Acid Sphingomyelinase (S-ASM): qHTS; actives 0.006% (n = 340,000); Sphingomyelin phosphodiesterase (Homo sapiens), P17405; placental ASM, HMU-PC fluorogenic substrate, 60 min; Potency, µM (highest dose often 57.5 µM), hits mostly inhibitors
Target sequence (P17405 47-631 limits assumed): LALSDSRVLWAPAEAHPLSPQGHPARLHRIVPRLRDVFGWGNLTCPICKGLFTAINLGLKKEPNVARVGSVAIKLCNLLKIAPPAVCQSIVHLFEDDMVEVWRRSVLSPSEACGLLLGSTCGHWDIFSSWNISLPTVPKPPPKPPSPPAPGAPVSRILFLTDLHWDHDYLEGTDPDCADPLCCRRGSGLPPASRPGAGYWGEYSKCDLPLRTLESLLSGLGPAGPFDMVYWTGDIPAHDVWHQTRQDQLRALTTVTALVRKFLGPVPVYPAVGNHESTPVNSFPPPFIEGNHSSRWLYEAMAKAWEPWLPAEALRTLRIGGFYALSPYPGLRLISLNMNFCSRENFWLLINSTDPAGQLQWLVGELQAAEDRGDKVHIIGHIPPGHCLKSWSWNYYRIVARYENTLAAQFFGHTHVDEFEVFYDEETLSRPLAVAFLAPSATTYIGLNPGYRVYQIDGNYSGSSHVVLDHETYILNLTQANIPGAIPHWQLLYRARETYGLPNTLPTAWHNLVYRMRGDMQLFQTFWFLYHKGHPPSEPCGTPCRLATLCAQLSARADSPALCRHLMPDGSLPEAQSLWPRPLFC
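Fluorescence read-out (Ex 386 nm, Em 447 nm) after stopping the reaction at pH 10. Enzyme: ASM from human placenta; substrate HMU-PC0, 9 uM final; 60 min, 37 °C. Compound preincubation 10 min, ambient temperature.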
A number is an active result; . = inactive; ? = inconclusive; / = not tested or not shown; [ ] = remark or other dose. A selection: hits, their analogues and other compounds. The true share with any hit is near 19%. Unless noted, calls come from the whole dose curve; as a rule, active = well fitted curve in the direction sought with a large enough effect; inconclusive = small, poorly fitted or top-dose-only effect, or another doubt; inactive = no such curve, though single readings can be large; an effect the other way counts as inactive or inconclusive.

SMILES	TGFb inhibitor	DT40 TDP1 CPT	DT40 TDP1 no CPT	HepG2 tox	IL-1B inflam inh	S-ASM inh
C=CCOC(=O)c1ccc(N2CCN(c3ccccc3)CC2)nc1	.	.	.	.	.	.
O=c1[nH][nH]cc1C=Nc1ccc(Cl)cc1Cl	.	.	.	.	.	.
CNS(=O)(=O)c1cccc(C(=O)OCC(=O)c2c(N)n(C)c(=O)n(C)c2=O)c1	.	.	?	.	.	.
CC(=O)Nc1ccc(NS(=O)(=O)c2c(C(=O)N3CCCCCC3)c(C)n(C)c2C)cc1	.	.	.	.	/	/
CCn1c(SCC(=O)Nc2cc(OC)ccc2OC)nnc1C1CCCCC1	.	29.1µM	.	.	.	.
COc1ccc(OC)c(-n2c(=S)[nH]c3cc(C(=O)N(C)Cc4ccccc4)ccc3c2=O)c1	.	.	.	.	.	.
c1ccc(CN2CCC(Nc3nc(-c4ccccc4)nc4ccccc34)CC2)cc1	?	.	?	.	-52.0	.
CCc1sc(C(=O)Nc2ccc(NC(C)=O)cc2)cc1C	.	.	.	.	?	.
Cc1cnc(SCc2ccccn2)nc1C1CCCN(C(=O)c2noc3c2CCCC3)C1 (stereo unspecified)	/	10.3µM	14.6µM	/	/	/
O=C(N/N=C/c1ccncc1)c1cc2ccccc2o1	.	.	.	.	-52	.
Cc1cc(CNC(=O)c2cnn(-c3ncc4c(n3)-c3ccccc3CC4)c2C2CC2)on1	/	16µM	?	/	/	/
Cc1c(/C=C/C(=O)c2ccc(Cl)s2)cnn1C	.	.	?	.	.	.
O=C1NCCN1CCNc1nc(NCC2CC2)nc2cc(-c3ccccc3)sc12	.	?	20.6µM	.	/	/
O=C(NCc1cc(Br)cc(Br)c1OC(=O)c1ccccc1[N+](=O)[O-])c1ccccc1	?	?	?	.	.	.
Cc1cc(C)cc(NC(=O)CN(c2cccc(C)c2C)S(=O)(=O)c2ccccc2)c1	.	16µM	21µM	.	/	/
COc1cc(NC(=S)N2CCc3ccccc3C2)cc(OC)c1	.	.	.	.	.	.
Cc1ccc(NCSc2ccc(Cl)cc2)cc1	.	?	?	.	?	.
CCOC(=O)C1(C(=O)OCC)COC(=O)C1CN1Cc2cc3ccccc3nc2C1 (stereo unspecified)	?	10µM	9.2µM	.	.	/
O=C(O)CN(CCc1ccccc1)S(=O)(=O)c1ccccc1	.	.	.	.	.	.
CC(Sc1nc(N(C)C)nc(N2CCOCC2)n1)C(=O)Nc1ccccc1 (stereo unspecified)	.	.	7.3µM	.	.	.
COc1cccc(NC(=O)Cn2nc(N3CCN(c4ccccc4)CC3)ccc2=O)c1	.	?	?	.	/	/
O=C(Nc1c(-c2ccccc2)[nH][nH]c1=O)c1cccc(C(F)(F)F)c1	.	.	.	.	.	/
CCN(c1cc(C)cc(C)c1)S(=O)(=O)c1nnc(NC(=O)C2CCCCC2)s1	.	21µM	12µM	.	/	/
CN(CC(=O)Nc1ccc(Cl)c(C(F)(F)F)c1)CC(=O)NC1CCCCC1	?	16.4µM	?	.	.	.
CCn1cc(CN2CCOc3ccc(C(O)C4CCCCC4)cc3C2)c(C)n1 (stereo unspecified)	/	.[9.04 µM]	?	/	/	/
SMILES	TGFb inhibitor	DT40 TDP1 CPT	DT40 TDP1 no CPT	HepG2 tox	IL-1B inflam inh	S-ASM inh
O=C(c1ccncc1)N1CCN(S(=O)(=O)c2ccccc2F)CC1	.	.	.	.	.	.
O=C(COC(=O)c1ccc(O)cc1)c1ccc2c(c1)OCCO2	.	.	.	.	.	.
C[C@@H](c1ccccc1)N1C[C@@H](COCc2ccccc2)Oc2cc(N3CCC[C@H]3CO)ccc2S1(=O)=O	/	?	21µM	/	?	/
O=C1NC(Cc2ccc(O)cc2)c2nc3ccc(F)cc3c(=O)n2-c2cc3ccccc3cc21 (stereo unspecified)	?	?	25.9µM	.	.	/
CC1CCN(S(=O)(=O)c2ccc3c(c2)N(CC(=O)NCCN(C)C)C(=O)CS3)CC1	.	.	.	.	/	/
C(=N\N(c1ccccc1)c1ccccc1)/c1ccccn1	.	.	29µM	.	.	.
CC(=O)c1cc(-c2ccc(F)cc2)n(CCC(=O)Nc2nc3c(C)cccc3s2)c1C	.	?	13µM	.	/	/
CCN(CC)S(=O)(=O)c1ccc(N2CCOCC2)c(NC(=O)c2cc(-c3ccccn3)nc3ccccc23)c1	.	13µM	9.2µM	.	.	.
COc1ccc(C)cc1NC(=O)Cn1nc(N2CCN(c3ccccc3OC)CC2)ccc1=O	.	?	?	.	/	/
CCN(CC(=O)N1CCN(c2ccccc2)CC1)S(=O)(=O)c1ccc(C)cc1	?	?	13µM	.	.	.
COc1ccc(-c2noc(CCC(=O)NCCCN3CCC(Cc4ccccc4)CC3)n2)cc1	?	14.6µM	14.6µM	.	-64.5	.
CC(C)OC(=O)C(=O)NNc1ccccc1	.	.	.	.	.	.
COc1ccc(Br)cc1CN1CCN(C(=O)c2cccc(F)c2)CC1	.	.	?	.	.	.
Cc1ccc(NC(=O)CN2C(=O)NC3(CCCCC3)C2=O)cc1S(=O)(=O)N1CCOCC1	.	.	?	.	.	.
O=C(CN1CCCC1)Nc1nc(-c2ccc3c(c2)CCN3C(=O)c2ccccc2F)cs1	.	?	?	.	.	.
O=C(CSc1ccc([N+](=O)[O-])cc1)Nc1cccc(S(=O)(=O)Nc2ccccc2F)c1	?	9.2µM	?	.	.	.
CCc1ccccc1N(C)C(=O)c1cc2c(Cl)nc3ccc(C)cc3c2s1	.	?	18µM	.	/	/
Cc1onc(-c2c(Cl)cccc2Cl)c1C(=O)O/N=C(\C#N)c1ccccc1	.	.	.	.	.	.
CN1CCN(Cc2c(O)ccc3cc(-c4ccccn4)c(=O)oc23)CC1	.	.	.	.	.	.
COc1cccc(-c2cc(C(=O)N3CCN(C(c4ccccc4)c4ccccc4)CC3)no2)c1	.	20.6µM	25.9µM	.	.	.
Oc1ccc(/C=N/N(c2ccccc2)c2ccccc2)cc1O	?	10µM	?	.	.	.
CSc1nc(NC(C)(C)C)nc(N2CCOCC2)n1	.	?	?	.	.	.
